Our source for the inhibition values is PubChem BioAssay AID1533 (PCMD, 2009).

In the test the target is dTDP-4-dehydrorhamnose reductase (Mycobacterium tuberculosis (strain ATCC 25618 / H37Rv)) + dTDP-4-dehydrorhamnose 3,5-epimerase (Mycobacterium tuberculosis (strain ATCC 25618 / H37Rv)) (UniProt P9WH09+P9WH11). Nature of the test: M. tuberculosis RmlC/RmlD coupled enzyme inhibitors, primary screen, biochemical, compound mixtures, 384-well, from 1536-well plates (AID 1533). As to conditions: RmlC+RmlD coupled enzyme assay, percent inhibition, primary screen in compound mixtures, stronger effect = higher value.

The mark [1] stands for this setting: measured here: mean retest inhibition, at 5.5 µM.

Among all 160,000 compounds or so, about 45 (0.03%) were called active. Cut-off read from the data, not from the text of the source: active = inhibition mostly above about 34% (no sharp cut-off); inconclusive = no clear call, values can overlap the other calls; inactive = mostly below about 22%. This excerpt belongs to a sample that is enriched for actives.

dTDP-4-dehydrorhamnose reductase (Mycobacterium tuberculosis (strain ATCC 25618 / H37Rv)) + dTDP-4-dehydrorhamnose 3,5-epimerase (Mycobacterium tuberculosis (strain ATCC 25618 / H37Rv)), sequence (P9WH09 whole entry, looked up): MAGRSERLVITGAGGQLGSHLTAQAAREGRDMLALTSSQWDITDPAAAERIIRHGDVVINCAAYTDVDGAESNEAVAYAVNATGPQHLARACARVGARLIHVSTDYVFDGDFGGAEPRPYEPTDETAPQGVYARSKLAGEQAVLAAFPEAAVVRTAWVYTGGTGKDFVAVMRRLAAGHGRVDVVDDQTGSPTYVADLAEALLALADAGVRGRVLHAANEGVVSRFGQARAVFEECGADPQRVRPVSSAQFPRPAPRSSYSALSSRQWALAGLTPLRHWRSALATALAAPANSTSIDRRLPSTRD
dTDP-4-dehydrorhamnose reductase (Mycobacterium tuberculosis (strain ATCC 25618 / H37Rv)) + dTDP-4-dehydrorhamnose 3,5-epimerase (Mycobacterium tuberculosis (strain ATCC 25618 / H37Rv)), sequence (P9WH11 whole entry, looked up): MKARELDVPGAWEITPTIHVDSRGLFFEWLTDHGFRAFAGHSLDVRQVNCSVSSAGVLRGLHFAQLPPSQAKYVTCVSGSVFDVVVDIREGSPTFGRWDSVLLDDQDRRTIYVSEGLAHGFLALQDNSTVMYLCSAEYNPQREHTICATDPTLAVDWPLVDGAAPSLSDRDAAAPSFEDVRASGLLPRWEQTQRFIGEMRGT

`CN(C)C(=O)c1nc2ccc(Cl)cn2c1CNCc1cccc(OC(F)(F)F)c1`: the inhibition (commonly the change of the read-out against control, counted positive when it falls) (at 3.6 µM) is 10.5% (inactive).

With `O=C(Nc1nnc(COc2ccccc2)s1)Nc1ccccc1F`, under “at 3.6 µM”, the inhibition was 3.12% (inactive).

For the compound `CCn1c(CSCc2c(Cl)cccc2Cl)n[nH]c1=S`, where the note is “at 3.6 µM”, the inhibition was -0.03% (inactive).

For `CCn1c(SCC(=O)Nc2sc(C)c(C)c2C#N)nnc1C1CC1`, under “at 3.6 µM”, the inhibition was -13.3% (inactive).

On to `O=C(C[n+]1cc(-c2ccc(Cl)c(Cl)c2)n2c1CCC2)c1cccs1`, for which, for the setting “at 3.6 µM”, the inhibition was 2.29% (inactive).

Regarding `CCOc1ccc(NC(=S)N2CCCCCC2)cc1`, for the setting “at 3.6 µM”, the inhibition was -16.4% (inactive).

For `COc1ccc(NC(=O)CSc2ncnc3[nH]ncc23)cc1`, the inhibition (at 3.6 µM) was -14.6% (inactive).

Regarding `COc1ccc(OCC(O)CNCCNc2nccc(C(F)(F)F)n2)cc1` (stereo not given), the inhibition is, setting by setting: (at 3.6 µM) 42.7% (inactive); under setting [1], 10.5%.

For the compound `CCCc1nc2oc3c(=O)[nH]cnc3c2c2c1COC(C)(C)C2`, where the note is “at 3.6 µM”, the inhibition was -9.43% (inactive).

`CCC1=NN2C(=N)/C(=C/c3cc(C)n(-c4ccccc4)c3C)C(=O)N=C2S1`: the inhibition (at 3.6 µM) was -9.8% (inactive).

Regarding `Cc1nc2ccccn2c1C(=O)NN=C1CCN(C)CC1`, the inhibition (at 3.6 µM) was -1.88% (inactive).

In the case of `O=C(O)CCCCCCCCCC[n+]1ccccc1`, under “at 3.6 µM”, the inhibition was 9.14% (inactive).

With `COc1ccc(OC)c(-n2c(=S)[nH]c3cc(C(=O)N4CCCCC4)ccc3c2=O)c1`, for the setting “at 3.6 µM”, the inhibition is 4.34% (inactive).

On to `CC(=O)c1c(C)[nH]c(=S)c(C#N)c1-c1ccc(F)cc1`, for which the inhibition (at 3.6 µM) is 10.4% (inactive).

Regarding `CC(NC(=O)C(=O)Nc1nccs1)c1ccccc1` (stereo not given), under “at 3.6 µM”, the inhibition is 12.6% (inactive).

Take `CN1CCN(CCNC(=O)Nc2ccc([N+](=O)[O-])cc2)CC1`: the inhibition (at 3.6 µM) was 5.16% (inactive).

For the compound `CCOC(=O)c1sc(NC(=O)CSc2n[nH]c(CC)n2)nc1C`, the inhibition (at 3.6 µM) is -5.04% (inactive).

In the case of `Cc1ccc(OCC(=O)Nc2nnc(-c3ccco3)s2)cc1`, the inhibition (at 3.6 µM) was -5.61% (inactive).

For the compound `C/C(=C\c1ccco1)CN1CCC(N2CCC(C(=O)N3CCOCC3)CC2)CC1`, the inhibition (at 3.6 µM) is 3.12% (inactive).

Regarding `O=c1[nH]nc(SCCS(=O)(=O)c2ccc(F)cc2)n1-c1ccccc1C(F)(F)F`, the inhibition (at 3.6 µM) was -9.62% (inactive).

Take `O=S(=O)(NC(=S)Nc1ccccc1)c1ccc(F)cc1`: the inhibition (at 3.6 µM) is -3.25% (inactive).

`COc1ccc(NC(=O)C2CCC(CNc3c(N4CCCCC4)c(=O)c3=O)CC2)c(OC)c1` (stereo not given): the inhibition (at 3.6 µM) was 1.5% (inactive).

In the case of `COC(=O)CC1=NN(c2ccccc2)C(=O)C1`, the inhibition (at 3.6 µM) was -13% (inactive).

In the case of `O=S(=O)(NCc1ccco1)c1cnc(Cl)c(Cl)c1`, the inhibition (at 3.6 µM) was 11.4% (inactive).

As for `O=c1ccnc(Nc2ccc(Cl)cc2)[nH]1`, the inhibition (at 3.6 µM) is 6.37% (inactive).

`CC(=O)NC(=S)Nc1ccc(NC(=O)c2cccnc2)cc1`: where the note is “at 3.6 µM”, the inhibition was 2.81% (inactive).

For the compound `Cc1ccc(NC(=O)/C(=C\c2ccccc2)NC(=O)c2ccco2)cc1`, the inhibition was 44% (inactive) (at 3.6 µM) and 3.08% under setting [1].

As to `CCc1ccc(-n2c(SCc3cc(=O)n4cc(Br)ccc4n3)nc3[nH]ncc3c2=O)cc1`, under “at 3.6 µM”, the inhibition was -10.8% (inactive).

For the compound `Cc1nnc2n1N=C(c1ccc3c(c1)NC(=O)CO3)CS2`, under “at 3.6 µM”, the inhibition is -5.45% (inactive).

In the case of `COc1ccc(N(Cc2ccccc2)S(=O)(=O)c2cccc(C(=O)O)c2)cc1`, the inhibition (at 3.6 µM) was 1.87% (inactive).

With `Fc1cccc2ncnc(OCc3ccccc3)c12`, the inhibition (at 3.6 µM) is 3.36% (inactive).

Turning to `Cc1cccn2c(CNCC(C)Oc3cccnc3)c(C(=O)N3CCOCC3)nc12` (stereo not given), the inhibition (at 3.6 µM) was 7.78% (inactive).

Take `c1csc(-c2nnc(COc3ncnc4sccc34)o2)c1`: the inhibition (at 3.6 µM) was -7.72% (inactive).

With `Cn1c(SCC(=O)Nc2ccc(Cl)cc2)nc(O)cc1=O`, the inhibition (at 3.6 µM) was 3.67% (inactive).

Take `CC(=O)N1N=C(c2ccncc2)OC1(Cc1ccccc1)Cc1ccccc1`: the inhibition (at 3.6 µM) is 9.53% (inactive).

On to `COc1ccc(Nc2cc(=O)n(-c3ccccc3)c3c2c(=O)n(C)c(=O)n3C)cc1`, for which the inhibition (at 3.6 µM) was 13.6% (inactive).

As to `CNC(=O)C(NC(=O)c1ccccc1)=C(C)C`, the inhibition (at 3.6 µM) is 3.15% (inactive).

Regarding `Cc1cc(N2CCN(c3ccc(F)cc3)CC2)n2ncnc2n1`, where the note is “at 3.6 µM”, the inhibition is 15.1% (inactive).

In the case of `Cc1cc(C(=O)OCC(=O)Nc2nccs2)c2ccccc2n1`, for the setting “at 3.6 µM”, the inhibition was 9.68% (inactive).

As to `O=C(Nc1ccccc1F)c1ccc(Cn2cc(Br)cn2)cc1`, under “at 3.6 µM”, the inhibition was -3.16% (inactive).

Turning to `O=C(Nc1cccnc1)c1cc([N+](=O)[O-])ccc1Cl`, the inhibition (at 3.6 µM) is -16% (inactive).

For `O=C(NC1C2CC3CC(C2)CC1C3)c1ccc(N2CCNCC2)c([N+](=O)[O-])c1` (stereo not given), the inhibition (at 3.6 µM) was -17.8% (inactive).

Regarding `COc1ccc(NS(=O)(=O)c2ccc(N3CCOCC3)c(NC(=O)c3ccccc3Br)c2)cc1`, the inhibition (at 3.6 µM) is -4.87% (inactive).

On to `COC(=O)c1ccc(COc2ccc(/C=N/NC(=O)C(=O)Nc3ccc(OC)cc3)cc2OC)o1`, for which, under “at 3.6 µM”, the inhibition is -13.4% (inactive).

For the compound `CC(=O)c1sc(NC(=O)C2=NN(c3ccccc3)C(=O)CC2)nc1C`, under “at 3.6 µM”, the inhibition is -9.61% (inactive).

In the case of `O=C(COC(=O)/C=C/c1ccc2c(c1)OCO2)NC1CCS(=O)(=O)C1` (stereo not given), the inhibition (at 3.6 µM) was -0.46% (inactive).

As to `O=C(Nc1nc2ccc([N+](=O)[O-])cc2s1)c1ccncc1`, the inhibition (at 3.6 µM) is 8.08% (inactive).

As for `CCCCCN(C(=O)NC(=O)Nc1cccc(C)c1C)S(C)(=O)=O`, the inhibition (at 3.6 µM) was -12.7% (inactive).

For the compound `CCOC(=O)c1ccccc1NC(=S)N1CCC(C(N)=O)CC1`, under “at 3.6 µM”, the inhibition is -16.5% (inactive).

`COc1cc(N/C=C2\CC(=O)NC(C)=C2C#N)cc(OC)c1OC`: the inhibition (at 3.6 µM) was -11.2% (inactive).

As for `O=C1C2C3C=CC(C3)C2C(=O)N1c1ccc(-c2nc3ccccc3c(=O)o2)cc1` (stereo not given), for the setting “at 3.6 µM”, the inhibition was 1.56% (inactive).

On to `O=c1[nH]c(CSc2ccccc2)nc2c1oc1ccccc12`, for which, under “at 3.6 µM”, the inhibition was 2.42% (inactive).

With `O=C(COC(=O)c1ccc(Cl)nc1)NCc1cccs1`, under “at 3.6 µM”, the inhibition was -9.13% (inactive).
